# Test results reported in PubChem BioAssay (Tox21).
# Inconclusive results are not listed. Entries that show only a call come without a potency. Activity calls are given as the source filed them. Unless noted, the call rests on the fitted dose curve; in most records, active means well fitted curve in the direction sought with a large enough effect in the repeat runs; inconclusive means weak or mixed curves; inactive means no such curve, though single readings can be large; an effect the other way counts as inactive or inconclusive.
# What was measured:
# [1] = qHTS assay to identify small molecule antagonists of the glucocorticoid receptor (GR) signaling pathway - cell viability counter screen (AID 720693); further: nearly all actives have a fitted effect of over 55% in size
# [2] = qHTS assay for identifying genotoxic compounds that show differential cytotoxicity against isogenic chicken DT40 cell lines with known DNA damage response pathways - Rev3 mutant cell line (AID 743014); further: nearly all actives have a fitted effect of over 55% in size
# [3] = qHTS assay for identifying genotoxic compounds that show differential cytotoxicity against isogenic chicken DT40 cell lines with known DNA damage response pathways - Rad54/Ku70 mutant cell line (AID 743015); further: nearly all actives have a fitted effect of over 60% in size; further: potency means the concentration at half of the fitted maximal effect
# [4] = qHTS assay to identify small molecule antagonists of the androgen receptor (AR) signaling pathway - cell viability counter screen (AID 743033; further: nearly all actives have a fitted effect of over 45% in size)
# [5] = biological target: Androgen receptor (Homo sapiens) (UniProt P10275); assay: qHTS assay to identify small molecule antagonists of the androgen receptor (AR) signaling pathway (AID 743035; active means well fitted inhibition curve with a large enough effect in the signal ratio in the repeat runs, not every such curve was filed as active; the % refers to the signal ratio)
# Chain of Androgen receptor (Homo sapiens) (P10275 whole entry, looked up): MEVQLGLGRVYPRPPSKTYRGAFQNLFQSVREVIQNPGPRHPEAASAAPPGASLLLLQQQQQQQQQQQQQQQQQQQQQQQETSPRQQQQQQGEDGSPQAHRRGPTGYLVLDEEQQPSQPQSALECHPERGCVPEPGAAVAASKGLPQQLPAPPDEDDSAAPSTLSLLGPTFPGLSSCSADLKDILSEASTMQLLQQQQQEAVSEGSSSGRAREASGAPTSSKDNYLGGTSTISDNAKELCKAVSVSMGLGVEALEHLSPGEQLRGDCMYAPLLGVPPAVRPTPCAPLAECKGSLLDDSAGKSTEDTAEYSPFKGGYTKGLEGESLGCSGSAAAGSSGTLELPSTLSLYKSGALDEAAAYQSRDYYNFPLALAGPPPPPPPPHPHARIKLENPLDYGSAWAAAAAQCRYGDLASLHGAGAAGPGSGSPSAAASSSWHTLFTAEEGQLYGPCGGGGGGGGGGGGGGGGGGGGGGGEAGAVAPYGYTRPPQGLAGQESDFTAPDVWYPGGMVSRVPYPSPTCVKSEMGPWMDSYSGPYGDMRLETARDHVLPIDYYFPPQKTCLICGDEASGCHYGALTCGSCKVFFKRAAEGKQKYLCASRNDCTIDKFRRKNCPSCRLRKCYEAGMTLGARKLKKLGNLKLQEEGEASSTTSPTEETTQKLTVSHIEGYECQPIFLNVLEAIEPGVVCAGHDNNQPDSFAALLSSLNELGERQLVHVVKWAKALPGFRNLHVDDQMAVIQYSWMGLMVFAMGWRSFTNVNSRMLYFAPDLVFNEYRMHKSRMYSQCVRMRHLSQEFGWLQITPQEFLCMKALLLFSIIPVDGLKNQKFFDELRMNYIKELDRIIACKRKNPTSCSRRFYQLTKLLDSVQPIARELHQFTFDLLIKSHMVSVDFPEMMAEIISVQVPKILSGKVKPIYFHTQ
# Summary of the method: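 Using qHTS, AR-UAS-bla GripTite HEK293 cells received compound, then R1881, and were cultured 16 h at 37C/5% CO2 before a 2 h room-temperature LiveBLAzer B/G FRET substrate step and fluorescence measurement.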
# [6] = biological target: Androgen receptor (Homo sapiens) (UniProt P10275); assay: qHTS assay to identify small molecule agonists of the androgen receptor (AR) signaling pathway (AID 743036; active means well fitted activation curve with a large enough effect in the signal ratio in the repeat runs, with a control signal flat, not every such curve was filed as active; the % refers to the signal ratio)
# Summary of the method: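 Fluorescence from a beta-lactamase FRET substrate served as read-out in AR-UAS-bla GripTite HEK293 cells. Cells were treated with DMSO-dissolved compounds for 16 h at 37C, then with LiveBLAzer B/G substrate for 2 h at room temperature.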
# [7] = biological target: Androgen receptor (Homo sapiens) (UniProt P10275); assay: qHTS assay to identify small molecule agonists of the androgen receptor (AR) signaling pathway using the MDA cell line (AID 743040; further: nearly all actives have a fitted effect of over 20% in size)
# Summary of the method: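 After a 5 h incubation at 37C and 0% CO2, MDA-kb2 reporter cells were dosed with compounds in DMSO and kept 16 h under the same conditions. Luciferase activity was then read as luminescence with ONE-Glo.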
# [8] = qHTS assay to identify small molecule antagonists of the androgen receptor (AR) signaling pathway using the MDA cell line - cell viability counter screen (AID 743041; further: nearly all actives have a fitted effect of over 45% in size)
# Summary of the method: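 R1881-driven MDA-kb2 AR-luc cells, 3,000/well, were dosed with library compounds for 16 h; cell health came from CellTiter-Fluor fluorescence in the reporter wells.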
# [9] = biological target: Androgen receptor (Homo sapiens) (UniProt P10275); assay: qHTS assay to identify small molecule antagonists of the androgen receptor (AR) signaling pathway using the MDA cell line (AID 743042; further: nearly all actives have a fitted effect of over 55% in size)
# Summary of the method: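 Antagonist mode: compounds plus R1881 agonist added to MDA-kb2 AR-luc cells, incubated 16 h at 37C. Luciferase reporter luminescence quantified, with multiplexed CellTiter-Fluor readout for cell viability.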
# [10] = qHTS assay to identify small molecule antagonists of the thyroid receptor (TR) signaling pathway - cell viability counter screen (AID 743064); further: nearly all actives have a fitted effect of over 50% in size; further: potency means the concentration at half of the fitted maximal effect
# Summary of the method: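 Fluorescence from CellTiter-Fluor, added after 23.5 h exposure at 37 °C, reported viability of GH3.TRE-Luc cells co-treated with compound and 1 nM T3. Measured in the same wells as the luciferase TR readout.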
# [11] = qHTS assay to identify small molecule antagonists of the thyroid receptor (TR) signaling pathway (AID 743065); further: nearly all actives have a fitted effect of over 55% in size; further: potency means the concentration at half of the fitted maximal effect
# Summary of the method: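 Antagonism measured as loss of luciferase signal in GH3 cells stably carrying a TRE-luciferase reporter, co-treated with compound and T3 (1 nM final) for 23.5 h at 37 C. Viability was read in the same well by CellTiter-Fluor.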
# [12] = test system: thyroid hormone receptor (rat, GH3 cells); assay: qHTS assay to identify small molecule agonists of the thyroid receptor (TR) signaling pathway (AID 743066; calls by dose curve)
# [13] = biological target: Estrogen receptor (Homo sapiens) (UniProt P03372); assay: qHTS assay to identify small molecule antagonists of the estrogen receptor alpha (ER-alpha) signaling pathway (AID 743069; active means well fitted curve in the direction sought with a large enough effect in the signal ratio in the repeat runs, not every such curve was filed as active; the % refers to the signal ratio)
# Chain of Estrogen receptor (Homo sapiens) (P03372 whole entry, looked up): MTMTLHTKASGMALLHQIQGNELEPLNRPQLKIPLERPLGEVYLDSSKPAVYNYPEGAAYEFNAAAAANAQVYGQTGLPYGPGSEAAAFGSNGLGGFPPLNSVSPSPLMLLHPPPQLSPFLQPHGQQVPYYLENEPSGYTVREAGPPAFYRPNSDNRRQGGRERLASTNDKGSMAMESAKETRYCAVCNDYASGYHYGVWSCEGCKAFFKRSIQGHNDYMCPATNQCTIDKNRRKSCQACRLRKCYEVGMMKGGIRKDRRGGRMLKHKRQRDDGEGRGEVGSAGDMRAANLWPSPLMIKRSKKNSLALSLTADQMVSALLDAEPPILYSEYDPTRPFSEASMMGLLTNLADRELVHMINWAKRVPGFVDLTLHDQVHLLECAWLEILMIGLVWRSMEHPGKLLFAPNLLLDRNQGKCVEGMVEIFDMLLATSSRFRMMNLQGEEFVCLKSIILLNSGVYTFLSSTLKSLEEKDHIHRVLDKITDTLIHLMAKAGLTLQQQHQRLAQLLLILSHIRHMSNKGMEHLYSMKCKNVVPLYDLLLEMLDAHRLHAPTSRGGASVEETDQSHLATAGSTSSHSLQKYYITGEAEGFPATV
# Summary of the method: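 Compound effects are measured against 17beta-estradiol stimulation in HEK293 cells with a UAS-controlled beta-lactamase reporter for ER-alpha. Exposure lasts 18 hr at 37C; LiveBLAzer B/G FRET substrate follows for 2 hr at room temperature.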
# [14] = biological target: Estrogen receptor (Homo sapiens) (UniProt P03372); assay: qHTS assay to identify small molecule agonists of the estrogen receptor alpha (ER-alpha) signaling pathway (AID 743075; calls by dose curve)
# [15] = biological target: Estrogen receptor (Homo sapiens) (UniProt P03372); assay: qHTS assay to identify small molecule agonists of the estrogen receptor alpha (ER-alpha) signaling pathway using the BG1 cell line (AID 743079); further: nearly all actives have a fitted effect of over 20% in size; further: potency means the concentration at half of the fitted maximal effect
# [16] = qHTS assay to identify small molecule antagonists of the estrogen receptor alpha (ER-alpha) signaling pathway using the BG1 cell line (AID 743080; calls by dose curve;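 further: BG1 cells stimulated with 17beta-estradiol alongside compound; series mostly up to about 70 µM; nearly all actives have a fitted effect of over 25% in size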)
# Summary of the method: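 Luciferase inhibition measured with ONE-Glo after 30 min at RT in BG1Luc4E2 cells given test compounds and 17beta-estradiol for 21.5 h at 37 C; CellTiter-Fluor viability read in the same wells beforehand.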
# [17] = qHTS assay to identify small molecule antagonists of the estrogen receptor alpha (ER-alpha) signaling pathway using the BG1 cell line - cell viability counter screen (AID 743081);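 further: compound given together with 17beta-estradiol as the ER stimulus; series mostly up to about 70 µM; nearly all actives have a fitted effect of over 45% in size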
# Aromatase (Homo sapiens) = Aromatase (Homo sapiens) (UniProt P11511); assay: qHTS assay to identify aromatase inhibitors (AID 743083)
# Chain of Aromatase (Homo sapiens) (P11511 whole entry, looked up): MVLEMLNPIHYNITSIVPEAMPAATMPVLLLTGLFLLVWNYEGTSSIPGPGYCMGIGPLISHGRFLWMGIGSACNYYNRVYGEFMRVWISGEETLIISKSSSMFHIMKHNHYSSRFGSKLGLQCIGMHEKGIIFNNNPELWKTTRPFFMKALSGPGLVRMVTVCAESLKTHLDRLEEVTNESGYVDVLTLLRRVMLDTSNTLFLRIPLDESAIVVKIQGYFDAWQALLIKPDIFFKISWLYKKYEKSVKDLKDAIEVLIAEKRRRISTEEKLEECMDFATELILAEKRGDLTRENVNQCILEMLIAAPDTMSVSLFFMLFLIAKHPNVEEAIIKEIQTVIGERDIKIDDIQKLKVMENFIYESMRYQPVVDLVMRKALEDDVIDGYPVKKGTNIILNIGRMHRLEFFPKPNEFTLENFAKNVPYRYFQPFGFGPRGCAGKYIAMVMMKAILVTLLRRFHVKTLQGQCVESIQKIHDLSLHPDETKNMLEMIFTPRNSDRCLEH
# [18] = qHTS assay for identifying genotoxic compounds that show differential cytotoxicity against isogenic chicken DT40 cell lines with known DNA damage response pathways - wild type cell line (AID 743012); further: nearly all actives have a fitted effect of over 60% in size; further: potency means the concentration at half of the fitted maximal effect
# Summary of the method: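 Using parental DT40 (300 cells/well), compounds delivered in DMSO incubate 40 h at 37 C/5% CO2. CellTiter-Glo reagent then stands 30 min at room temperature, and luminescence gives cell viability.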
# [19] = qHTS assay to identify small molecule antagonists of the estrogen receptor alpha (ER-alpha) signaling pathway - cell viability counter screen (AID 743074; calls by dose curve;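 further: HEK293 cells carrying ER-alpha-UAS-bla reporter stimulated with 17beta-estradiol; nearly all actives have a fitted effect of over 45% in size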)
SMILES,outcome [1],Potency [2],Potency [3],Potency [4],Potency [5],outcome [6],outcome [7],Potency [8],Potency [9],Potency [10],Potency [11],outcome [12],outcome [13],outcome [14],Potency [15],Potency [16],outcome [17],Potency (Aromatase (Homo sapiens)),Potency [18],outcome [19]
CNC(=O)[C@H]1O[C@@H](n2cnc3c(NCc4cc(Cl)ccc4OCc4cc(C)no4)ncnc32)[C@H](O)[C@@H]1N,inactive,inactive,inactive,inactive,inactive,inactive,inactive,inactive,inactive,inactive,inactive,inactive,inactive,inactive,inactive,inactive,inactive,inactive,,
CC(CC=O)CCCC(C)(C)O (centres undefined),inactive,,inactive,inactive,inactive,inactive,inactive,inactive,inactive,inactive,inactive,inactive,inactive,inactive,inactive,inactive,inactive,inactive,inactive,inactive
CC(=O)NCc1c(I)c(NC(C)=O)c(I)c(C(=O)O)c1I,inactive,,inactive,inactive,,inactive,inactive,inactive,inactive,inactive,inactive,inactive,inactive,inactive,13.3 µM (active),inactive,inactive,inactive,inactive,inactive
CC(COC(C)(C)C)OCCCO (centres undefined),inactive,,inactive,inactive,,,,inactive,,inactive,inactive,,,,,,inactive,inactive,inactive,inactive
CC[C@H](C)C(=O)O[C@H]1C[C@H](O)C=C2C=C[C@H](C)[C@H](CC[C@@H](O)C[C@@H](O)CC(=O)O)[C@H]21,inactive,,,inactive,,,,inactive,,inactive,inactive,inactive,inactive,inactive,inactive,inactive,inactive,inactive,inactive,inactive
O=C1c2cccc3c2[C@H](CCC3)CN1[C@@H]1CN2CCC1CC2,inactive,,23.7 µM (active),,,,,,,23.7 µM (active),18.8 µM (active),inactive,,inactive,inactive,,,inactive,11.9 µM (active),inactive
CCCCCCCCC(=O)Cl,inactive,inactive,inactive,inactive,,,,inactive,,inactive,inactive,inactive,inactive,inactive,inactive,inactive,inactive,inactive,,inactive
NCCN1CCOCC1,inactive,,inactive,inactive,,,,inactive,,inactive,inactive,inactive,,,,,inactive,inactive,inactive,
C=C1CC/C=C(\C)CC[C@@H]2[C@@H]1CC2(C)C,inactive,,inactive,inactive,,,,inactive,,inactive,inactive,inactive,inactive,inactive,inactive,inactive,inactive,inactive,inactive,inactive
